Source: PubChem
DUSP1 inh: MKP-1 phosphatase inhibitors, primary screen, biochemical, in vitro; inhibition, %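 (compounds tested at a single concentration somewhere between 10 and 100 µM)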; Dual specificity protein phosphatase 1 (Homo sapiens), P28562; recombinant MKP-1, OMFP hydrolysis fluorescence; 65,000 compounds, 0.15% hits;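 active = inhibition above about 50%, limit read from the data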
HePTP inh: inhibitors of human HePTP phosphatase, primary screen, biochemical, absorbance, leukemia target; recombinant HePTP phosphatase activity, OD absorbance; inhibition, % at 20 µM; 110,000 compounds, 0.64% hits; AID 521, 2006; in the data active = inhibition above about 50%
Target sequence (P35236 whole entry, looked up): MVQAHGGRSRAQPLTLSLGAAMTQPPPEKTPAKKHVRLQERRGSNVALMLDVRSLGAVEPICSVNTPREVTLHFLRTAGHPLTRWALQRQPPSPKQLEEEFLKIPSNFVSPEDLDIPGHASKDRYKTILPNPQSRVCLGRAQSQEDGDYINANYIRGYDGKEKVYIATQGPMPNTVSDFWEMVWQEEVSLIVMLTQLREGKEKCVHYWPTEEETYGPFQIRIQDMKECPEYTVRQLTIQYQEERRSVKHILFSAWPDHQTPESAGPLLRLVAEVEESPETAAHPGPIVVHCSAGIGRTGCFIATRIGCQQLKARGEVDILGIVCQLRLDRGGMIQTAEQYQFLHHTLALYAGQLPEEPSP
Cdc25B inh: inhibitors of Cdc25B phosphatase catalytic domain, primary screen, biochemical, OMFP fluorescence; inhibition, %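 (compounds tested at 10 µM final in the well)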; recombinant Cdc25B, OMFP fluorescence Ex485/Em525; 65,000 compounds, 0.1% hits; M-phase inducer phosphatase 2 (Homo sapiens), P30305; in the data active = inhibition above about 50%
Numbers stand for hits; n = inactive; x = no result shown; ! = not confirmed by another sample. Most compounds without a hit are left out; they make up all but 0.7% or so of the library.

SMILES	DUSP1 inh	HePTP inh	Cdc25B inh
CCc1ccccc1NC(=O)CC1S\C(=N/N=C(C)/C=C/c2ccc(OC)cc2)NC1=O (configuration not stated)	x	n	x
COc1cc(/C=C2/SC(=S)NC2=O)cc(Cl)c1OCc1cccc2ccccc12	x	102	x
CC(C)Oc1ccc(-c2cc(C(=O)O)c3ccccc3n2)cc1	x	104	x
O=C1NC(=S)NC(=O)C1=Cc1ccc(OCc2ccc3ccccc3c2)c(Br)c1	x	52	x
Cn1c(=O)c2cc(S(=O)(=O)NCCC(=O)NCCC3=CCCCC3)ccc2n(C)c1=O	57	n	n
O=C(O)CCCCCN1C(=O)/C(=C2/C(=O)N(CC(=O)O)c3ccccc32)SC1=S	x	n	x
C=CCOc1ccc(/C=C2\C(=O)NC(=S)N(c3ccc(Cl)cc3)C2=O)cc1OC	x	n	x
COc1ccc(Oc2coc3cc(OCC(=O)O)ccc3c2=O)cc1	x	n	x
CCOC(=O)c1c2c(n(-c3ccccc3)c1C)C=C(Br)C(=O)C2=O	x	n	x
O=[N+]([O-])c1ccc2c(c1)C1C=CCC1C(c1ccc(Cl)cc1)N2 (configuration not stated)	x	n	x
O=C(/C=C\c1ccco1)Oc1ccc(/C=N\NC(=O)c2cncc(Br)c2)cc1	x	58	x
Cc1ccc(/C=N/NC(=O)CSc2ncccn2)cc1	x	n	x
O=C(O)c1cc(-c2ccc(/C=N/Nc3ccc([N+](=O)[O-])cn3)o2)ccc1Cl	x	n	x
CNc1ccc([N+](=O)[O-])cc1N/C=C1\CCc2ccccc2C1=O	x	104	x
O=C(Nc1cccc(Cl)c1)c1ccc(C(=O)Nc2cccc(Cl)c2)cc1	x	n	x
O=C(O)c1cccc(-c2ccc(/C=N/Nc3ccc([N+](=O)[O-])cn3)o2)c1	x	102	x
Cc1ccccc1NS(=O)(=O)c1cccc(C(=O)Nc2ccc(Cl)cc2)c1	x	n	x
COC(=O)C1=NN(C(=O)c2cccc([N+](=O)[O-])c2)C(O)(c2ccccc2)C1 (configuration not stated)	x	104	x
CC1CCCC(NC(=O)CCn2c(=O)oc3ccccc32)C1C (configuration not stated)	n	n	n
COC(=O)c1cc(C(=O)NC2CCSC2=O)cc([N+](=O)[O-])c1 (configuration not stated)	x	102	x
Cc1cc(=O)c2c(C)nc(-c3ccccc3)nc2[nH]1	x	n	x
CC(C)c1ccc(-c2cc(C(=O)O)c3ccccc3n2)cc1	x	n	x
COc1ccc(N(CC(=O)Nc2cccc(C)c2)S(=O)(=O)c2ccc(C)cc2)c(OC)c1	x	n	x
O=C(CCCC(=O)OCC(F)(F)C(F)F)Nc1cccc(F)c1	x	n	x
O=C1/C(=C\Nc2cc(Cl)ccc2O)CCc2ccccc21	x	n	x
SMILES	DUSP1 inh	HePTP inh	Cdc25B inh
Cc1nnc(NC(=O)c2cc(-c3cccs3)nc3ccccc23)s1	x	102	x
O=C(Nc1ccccc1F)c1cc(-c2ccco2)nc2ccccc12	x	n	x
Cc1ccc(-c2csc(NC(=O)c3ccc(F)cc3)n2)cc1	x	n	x
O=C(O)c1cc(-c2cccs2)nc2ccccc12	x	92	x
COc1ccc(-c2cc(C(=O)OC(C)C)c3cc(Br)ccc3n2)cc1	x	n	x
COc1ccc(CN(C(=O)c2ccco2)C2CC(C)N(C)CC2C)cc1 (configuration not stated)	n	102!	n
O=C(c1cc(-c2cccs2)nc2ccccc12)N1CCN(c2ccccc2)CC1	x	n	x
O=C(CSCC(=O)Nc1cccc(C(F)(F)F)c1)Nc1ccccc1	x	n	x
CCSCCOC(=O)C1=C(C)NC2=C(C(=O)CCC2)C1c1cc(Br)ccc1OC (configuration not stated)	x	n	x
COc1cccc(N2C(=O)c3ccc(C(=O)Nc4ccc(Br)cc4C(=O)O)cc3C2=O)c1	x	n	x
COc1ccc(N2C(=O)/C(=C/c3ccc(I)o3)SC2=S)cc1	x	n	x
COc1ccc(C(NC(C)=O)c2ccc(OC)cc2)cc1	x	n	x
Cc1cc2c(N)cccc2nn1	n	n	52
CC(=O)NN1C(=O)/C(=C/c2cc3c(cc2[N+](=O)[O-])OCO3)SC1=S	x	93	x
CCOC(=O)c1c(NC(=O)c2cccc(F)c2)sc(C(=O)Nc2ccccc2OCC)c1C	x	n	x
CN1C(=O)/C(=C2/SC(=S)N(CCC(=O)O)C2=O)c2cc(Br)ccc21	x	104	x
CCOc1cc(/C=C2/SC(=S)NC2=O)cc(Cl)c1OCc1ccc(Cl)cc1Cl	x	84	x
Cc1nn(-c2ccccc2)c2sc(C(=O)O)cc12	n	n	102
Cc1ccc(N2CCN(/N=C\c3ccccc3F)CC2)cc1	x	n	x
COC(=O)c1cc(C(=O)Nc2nccs2)cc([N+](=O)[O-])c1	x	n	x
CC(=O)N(c1ccccc1)C1C=CS(=O)(=O)C1 (configuration not stated)	x	n	x
COc1cc(Br)cc(/C=N/NC(=O)COc2cccc(Cl)c2)c1O	x	99	x
Cc1cc(C)c(/C=N/NS(=O)(=O)c2ccc(Cl)cc2)c(C)c1	x	n	x
O=C(/C=C/c1ccc(F)cc1)N1CCN(c2cccc(Cl)c2)CC1	x	104	x
